Experimental data: article PMC7862700, “An all-to-all approach to the identification of sequence-specific readers for epigenetic DNA modifications on cytosine”

Key:
Experiment in all cases: DAPPL (digital affinity profiling via proximity ligation, sequencing); 10 mM Tris-HCl pH 7.5, 50 mM NaCl, 1 mM DTT, 4% glycerol, room temperature, 30 min; GST-TFs on glutathione beads, 16-mer random dsDNA library, 0.1% formaldehyde crosslink after washing; high values mean tight binding
Details in all cases: protein: recombinant; tags: N-terminal GST; dsDNA, one strand shown
FLI1 = molecular target: T1, FLI1 (Homo sapiens, UniProt Q01543 1-452)
T1 sequence: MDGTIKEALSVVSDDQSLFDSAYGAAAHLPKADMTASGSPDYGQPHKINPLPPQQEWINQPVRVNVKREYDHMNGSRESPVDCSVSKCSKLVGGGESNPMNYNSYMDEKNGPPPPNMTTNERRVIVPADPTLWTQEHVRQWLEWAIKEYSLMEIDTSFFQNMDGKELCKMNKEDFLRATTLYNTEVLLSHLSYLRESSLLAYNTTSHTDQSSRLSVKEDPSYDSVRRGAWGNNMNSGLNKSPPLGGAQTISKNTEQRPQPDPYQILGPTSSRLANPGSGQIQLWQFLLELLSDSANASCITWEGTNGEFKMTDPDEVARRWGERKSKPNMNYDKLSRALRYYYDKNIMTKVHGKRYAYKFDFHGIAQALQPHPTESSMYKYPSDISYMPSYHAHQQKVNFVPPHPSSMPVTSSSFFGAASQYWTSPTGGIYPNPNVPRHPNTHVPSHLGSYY
Procedure, shortened: (§1)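 After expression in yeast as GST fusions, human transcription factors were bound to glutathione beads, DNA-barcoded and mixed with a tag-only sample. The pools were incubated with 200 nmole of a 16-mer random double-stranded DNA library in Tris/NaCl/DTT/glycerol buffer (30 min, room temperature), washed and crosslinked with 0.1% formaldehyde. Proximity ligation with BsaI/T4 ligase ran for 1 h at 37 °C, before PCR amplification and sequencing on an Illumina NextSeq500. Binding signal is a hexamer's read frequency for a factor divided by its frequency for the tag-only sample.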

ELK1 = molecular target: T2, ELK1 (Homo sapiens, UniProt P19419 1-428)
T2 sequence: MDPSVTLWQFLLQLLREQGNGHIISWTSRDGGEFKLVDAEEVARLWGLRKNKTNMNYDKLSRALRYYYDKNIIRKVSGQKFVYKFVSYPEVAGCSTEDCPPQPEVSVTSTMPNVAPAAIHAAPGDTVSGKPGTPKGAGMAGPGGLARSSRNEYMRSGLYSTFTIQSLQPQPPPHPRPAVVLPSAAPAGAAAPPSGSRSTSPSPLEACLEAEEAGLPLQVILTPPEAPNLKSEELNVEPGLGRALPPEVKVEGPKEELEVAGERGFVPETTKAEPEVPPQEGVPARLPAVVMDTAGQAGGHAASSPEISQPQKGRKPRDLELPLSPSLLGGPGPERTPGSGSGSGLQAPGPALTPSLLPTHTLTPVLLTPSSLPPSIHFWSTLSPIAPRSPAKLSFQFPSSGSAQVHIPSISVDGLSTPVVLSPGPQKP
Procedure, shortened: as §1

GABPA = molecular target: T3, GABPA (Homo sapiens, UniProt Q06546 1-454)
T3 sequence: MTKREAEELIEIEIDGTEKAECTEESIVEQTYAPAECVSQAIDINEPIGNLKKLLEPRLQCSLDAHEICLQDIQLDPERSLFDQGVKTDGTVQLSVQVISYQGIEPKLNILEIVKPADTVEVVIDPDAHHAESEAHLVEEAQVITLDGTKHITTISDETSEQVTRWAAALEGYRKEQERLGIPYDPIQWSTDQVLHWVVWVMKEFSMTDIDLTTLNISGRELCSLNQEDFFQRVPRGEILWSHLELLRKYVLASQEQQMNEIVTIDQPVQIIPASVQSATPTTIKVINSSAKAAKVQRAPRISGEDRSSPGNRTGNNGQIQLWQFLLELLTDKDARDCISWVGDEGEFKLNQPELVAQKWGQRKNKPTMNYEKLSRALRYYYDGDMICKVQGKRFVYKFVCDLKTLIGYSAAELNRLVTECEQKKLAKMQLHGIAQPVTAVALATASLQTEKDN
Procedure, shortened: as §1

ERG = molecular target: T4, ERG (Homo sapiens, UniProt P11308 1-479)
T4 sequence: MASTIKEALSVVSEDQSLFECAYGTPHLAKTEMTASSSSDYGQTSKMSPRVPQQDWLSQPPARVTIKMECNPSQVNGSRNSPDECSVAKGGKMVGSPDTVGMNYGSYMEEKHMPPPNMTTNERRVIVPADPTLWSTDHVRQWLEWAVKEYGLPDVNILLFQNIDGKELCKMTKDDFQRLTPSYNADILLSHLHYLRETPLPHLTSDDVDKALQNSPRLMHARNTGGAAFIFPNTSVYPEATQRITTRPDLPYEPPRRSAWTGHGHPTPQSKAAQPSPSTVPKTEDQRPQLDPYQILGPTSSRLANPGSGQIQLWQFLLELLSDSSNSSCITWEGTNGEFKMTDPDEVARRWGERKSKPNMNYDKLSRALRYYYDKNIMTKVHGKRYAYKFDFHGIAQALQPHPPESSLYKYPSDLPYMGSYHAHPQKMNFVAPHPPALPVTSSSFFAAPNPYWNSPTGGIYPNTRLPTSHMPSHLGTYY
Procedure, shortened: as §1

ELF1 = ELF1 (Homo sapiens, UniProt P32519 1-619)
Procedure, shortened: as §1

EHF = molecular target: T5, EHF (Homo sapiens, UniProt Q9NZC4 1-300)
T5 sequence: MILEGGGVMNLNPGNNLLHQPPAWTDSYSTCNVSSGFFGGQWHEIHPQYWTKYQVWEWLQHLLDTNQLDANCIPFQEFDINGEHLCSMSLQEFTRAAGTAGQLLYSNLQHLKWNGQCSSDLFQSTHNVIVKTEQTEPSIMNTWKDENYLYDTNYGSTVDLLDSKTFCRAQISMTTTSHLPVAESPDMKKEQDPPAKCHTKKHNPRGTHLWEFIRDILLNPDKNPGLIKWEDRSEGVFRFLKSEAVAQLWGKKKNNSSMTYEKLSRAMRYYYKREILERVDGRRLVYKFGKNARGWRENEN
Procedure, shortened: as §1

SPI1 = SPI1 (Homo sapiens, UniProt P17947 1-270)
Procedure, shortened: as §1

SPIB = SPIB (Homo sapiens, UniProt Q01892 1-262)
Procedure, shortened: as §1

ELK3 = molecular target: T6, ELK3 (Homo sapiens, UniProt P41970 1-407)
T6 sequence: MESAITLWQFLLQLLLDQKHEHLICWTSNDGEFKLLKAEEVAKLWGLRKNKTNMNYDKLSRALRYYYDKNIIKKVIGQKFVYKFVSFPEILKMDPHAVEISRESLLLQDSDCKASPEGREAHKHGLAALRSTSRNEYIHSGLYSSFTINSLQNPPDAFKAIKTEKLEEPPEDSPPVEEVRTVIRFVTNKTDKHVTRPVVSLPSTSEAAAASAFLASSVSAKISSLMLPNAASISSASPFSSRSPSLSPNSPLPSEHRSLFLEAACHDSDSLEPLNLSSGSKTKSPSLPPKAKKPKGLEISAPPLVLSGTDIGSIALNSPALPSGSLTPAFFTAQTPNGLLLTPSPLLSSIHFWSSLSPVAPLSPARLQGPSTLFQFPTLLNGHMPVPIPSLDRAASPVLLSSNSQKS
Procedure, shortened: as §1

Sequence of SPIB (Q01892 whole entry): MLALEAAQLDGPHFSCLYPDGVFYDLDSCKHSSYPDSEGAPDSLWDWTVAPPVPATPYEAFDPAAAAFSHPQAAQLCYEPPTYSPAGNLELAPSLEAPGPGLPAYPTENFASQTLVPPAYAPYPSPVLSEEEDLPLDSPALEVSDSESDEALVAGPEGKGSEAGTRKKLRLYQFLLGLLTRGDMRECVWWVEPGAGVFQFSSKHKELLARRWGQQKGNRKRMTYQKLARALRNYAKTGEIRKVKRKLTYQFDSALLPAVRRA
Sequence of ELF1 (P32519 whole entry): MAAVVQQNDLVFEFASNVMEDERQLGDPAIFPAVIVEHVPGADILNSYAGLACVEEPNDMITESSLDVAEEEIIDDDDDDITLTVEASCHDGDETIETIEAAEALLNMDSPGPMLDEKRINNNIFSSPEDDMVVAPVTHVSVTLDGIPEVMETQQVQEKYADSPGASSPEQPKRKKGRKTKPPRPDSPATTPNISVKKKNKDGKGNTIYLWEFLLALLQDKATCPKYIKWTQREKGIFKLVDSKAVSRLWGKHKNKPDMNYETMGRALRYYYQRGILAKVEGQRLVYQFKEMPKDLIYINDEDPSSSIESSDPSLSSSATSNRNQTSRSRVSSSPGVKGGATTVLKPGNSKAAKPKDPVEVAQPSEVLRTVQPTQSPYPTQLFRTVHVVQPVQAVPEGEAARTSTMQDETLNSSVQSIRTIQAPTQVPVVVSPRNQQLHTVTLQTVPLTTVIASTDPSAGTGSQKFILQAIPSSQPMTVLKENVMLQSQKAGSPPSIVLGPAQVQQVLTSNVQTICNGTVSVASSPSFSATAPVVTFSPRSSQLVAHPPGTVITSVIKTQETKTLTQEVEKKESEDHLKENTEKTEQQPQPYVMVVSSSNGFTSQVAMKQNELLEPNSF

Sequence	binding signal (FLI1)	binding signal (ELK1)	binding signal (GABPA)	binding signal (ERG)	binding signal (ELF1)	binding signal (EHF)	binding signal (SPI1)	binding signal (SPIB)	binding signal (ELK3)
AAGTGT	1.18 fold enrichment (6-mer frequency, TF over GST control)	1.29 fold enrichment (6-mer frequency, TF over GST control)	1.32 fold enrichment (6-mer frequency, TF over GST control)	1.44 fold enrichment (6-mer frequency, TF over GST control)	1.24 fold enrichment (6-mer frequency, TF over GST control)	1.24 fold enrichment (6-mer frequency, TF over GST control)	1.6 fold enrichment (6-mer frequency, TF over GST control)	1.38 fold enrichment (6-mer frequency, TF over GST control)	1.37 fold enrichment (6-mer frequency, TF over GST control)
ATTCAA	1.26 fold enrichment (6-mer frequency, TF over GST control)	1.34 fold enrichment (6-mer frequency, TF over GST control)	1.4 fold enrichment (6-mer frequency, TF over GST control)	1.36 fold enrichment (6-mer frequency, TF over GST control)	1.39 fold enrichment (6-mer frequency, TF over GST control)	1.41 fold enrichment (6-mer frequency, TF over GST control)	1.31 fold enrichment (6-mer frequency, TF over GST control)	1.34 fold enrichment (6-mer frequency, TF over GST control)	1.39 fold enrichment (6-mer frequency, TF over GST control)
ATGTAG	1.05 fold enrichment (6-mer frequency, TF over GST control)	1.03 fold enrichment (6-mer frequency, TF over GST control)	1.04 fold enrichment (6-mer frequency, TF over GST control)	1.01 fold enrichment (6-mer frequency, TF over GST control)	1.09 fold enrichment (6-mer frequency, TF over GST control)	1.07 fold enrichment (6-mer frequency, TF over GST control)	1 fold enrichment (6-mer frequency, TF over GST control)	1.01 fold enrichment (6-mer frequency, TF over GST control)	1.05 fold enrichment (6-mer frequency, TF over GST control)
TTCCCT	1.81 fold enrichment (6-mer frequency, TF over GST control)	1.67 fold enrichment (6-mer frequency, TF over GST control)	1.72 fold enrichment (6-mer frequency, TF over GST control)	1.72 fold enrichment (6-mer frequency, TF over GST control)	1.68 fold enrichment (6-mer frequency, TF over GST control)	1.68 fold enrichment (6-mer frequency, TF over GST control)	2.23 fold enrichment (6-mer frequency, TF over GST control)	1.9 fold enrichment (6-mer frequency, TF over GST control)	1.8 fold enrichment (6-mer frequency, TF over GST control)
ACGACA	1.16 fold enrichment (6-mer frequency, TF over GST control)	1.05 fold enrichment (6-mer frequency, TF over GST control)	1.18 fold enrichment (6-mer frequency, TF over GST control)	1.17 fold enrichment (6-mer frequency, TF over GST control)	1.07 fold enrichment (6-mer frequency, TF over GST control)	1.27 fold enrichment (6-mer frequency, TF over GST control)	1.09 fold enrichment (6-mer frequency, TF over GST control)	1.16 fold enrichment (6-mer frequency, TF over GST control)	1.11 fold enrichment (6-mer frequency, TF over GST control)
TCCCGC	1.48 fold enrichment (6-mer frequency, TF over GST control)	1.53 fold enrichment (6-mer frequency, TF over GST control)	1.4 fold enrichment (6-mer frequency, TF over GST control)	1.42 fold enrichment (6-mer frequency, TF over GST control)	1.47 fold enrichment (6-mer frequency, TF over GST control)	1.52 fold enrichment (6-mer frequency, TF over GST control)	1.37 fold enrichment (6-mer frequency, TF over GST control)	1.48 fold enrichment (6-mer frequency, TF over GST control)	1.46 fold enrichment (6-mer frequency, TF over GST control)
TGCCTG	1.17 fold enrichment (6-mer frequency, TF over GST control)	1.27 fold enrichment (6-mer frequency, TF over GST control)	1.32 fold enrichment (6-mer frequency, TF over GST control)	1.32 fold enrichment (6-mer frequency, TF over GST control)	1.33 fold enrichment (6-mer frequency, TF over GST control)	1.36 fold enrichment (6-mer frequency, TF over GST control)	1.26 fold enrichment (6-mer frequency, TF over GST control)	1.29 fold enrichment (6-mer frequency, TF over GST control)	1.59 fold enrichment (6-mer frequency, TF over GST control)
TGGCAA	1.23 fold enrichment (6-mer frequency, TF over GST control)	1.21 fold enrichment (6-mer frequency, TF over GST control)	1.22 fold enrichment (6-mer frequency, TF over GST control)	1.15 fold enrichment (6-mer frequency, TF over GST control)	1.2 fold enrichment (6-mer frequency, TF over GST control)	1.16 fold enrichment (6-mer frequency, TF over GST control)	1.2 fold enrichment (6-mer frequency, TF over GST control)	1.32 fold enrichment (6-mer frequency, TF over GST control)	1.11 fold enrichment (6-mer frequency, TF over GST control)
